Compound activity as filed in PubChem BioAssay.
Rows were chosen to be rich in hits. Some 1.9% of all compounds tested hit in one or more screens of this group.
S1P4 antagonist – antagonists of human S1P4 receptor | O95977 | S1P4-expressing cells, antagonist mode, reporter read-out | inhibition, % at 4.98 µM | 0.26% of 220,000 active | AID 1510; in the data active = inhibition above about 29%;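 note: 0% = wells stimulated with agonist and 100% = vehicle wells without agonist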
S1P3 antag – antagonists of human S1P3 receptor; Q99500; CHO S1P3 NFAT-BLA reporter, FRET fluorescence, antagonist mode; inhibition, % at 4.98 µM; 0.27% of 170,000 active;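 active = inhibition above the plate cutoff, the mean inhibition of test wells on that plate plus 3 SD, cut at about 28% in these data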;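 note: cells challenged with S1P at its EC80 of 0.8 µM; blue over green emission ratio from cleaved BLA substrate after 4 h stimulation; 0% = S1P-stimulated wells and 100% = unstimulated DMSO-only wells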
Target sequence (Q99500 whole entry, looked up): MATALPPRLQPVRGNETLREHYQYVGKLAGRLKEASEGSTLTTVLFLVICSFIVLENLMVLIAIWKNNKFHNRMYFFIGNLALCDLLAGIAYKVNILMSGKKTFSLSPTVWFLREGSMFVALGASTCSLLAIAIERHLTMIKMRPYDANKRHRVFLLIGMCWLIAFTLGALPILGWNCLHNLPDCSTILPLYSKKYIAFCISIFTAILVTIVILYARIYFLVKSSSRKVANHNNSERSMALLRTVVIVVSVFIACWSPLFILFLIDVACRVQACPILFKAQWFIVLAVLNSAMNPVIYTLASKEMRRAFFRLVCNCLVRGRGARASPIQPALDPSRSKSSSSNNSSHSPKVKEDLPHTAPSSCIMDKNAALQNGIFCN
Pf gamet viab – P. falciparum stage V gametocyte viability inhibition. 0.065% of 150,000 active. inhibition, % at 10.9 µM. P. falciparum stage V gametocytes, ATP luminescence, 24 h;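 active = inhibition above the mean plus 3 SD of compounds within the control limits, set per campaign, cut at about 38% in these data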;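 note: 0% = DMSO wells and 100% = medium only without gametocytes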
EP2 antag – EP2 receptor (human) inhibition; inhibition, % at 25 µM; C6 glioma cells expressing human EP2, cAMP TR-FRET; cells stimulated with saturating PGE2; AID 1422; 0.52% of 260,000 active;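 active = percent inhibition above 40 after rounding to a whole number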;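 note: rat C6 glioma host cells with rolipram phosphodiesterase inhibitor present; the protocol text gives 20 µM as final concentration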
EP2 mod – modulators of human EP2 prostaglandin E2 receptor | P43116 | EP2-expressing cells, cAMP HTRF FRET, PGE2 co-stimulation | induction, % at 25 µM | 0.83% of 260,000 active | AID 940;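 active = compounds whose cAMP rise, as percent of the full-agonist control response, exceeds 60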;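 note: rat C6 glioma line stably carrying human EP2 under a CMV promoter; the protocol text gives 20 µM as final concentration; 100% = response of wells given 1 µM PGE2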
S1P4 ag – human S1P4 receptor agonism | 0.35% of 220,000 active | S1P4-expressing cell line, agonist reporter assay | O95977 | activation, % at 4.98 µM | AID 1509; in the data active = activation above about 11%;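 note: 0% = DMSO vehicle and 100% = reference agonist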
EP2 confirm – EP2 receptor cAMP induction, counter-screens negative. shares compounds with EP2 mod. C6 glioma EP2 cells, cAMP HTRF induction; plus low (about EC15) PGE2 agonist. calls only at 20 µM (by protocol). 47% of 1,300 active. AID 1080;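 active = cAMP induction above 50% in the main assay while under 30% in all four parallel counter assays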;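 note: rat C6 glioma cells stably expressing human EP2 receptor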
Starred values were filed as active, the others as inactive; ! = not active in a repeat.

For CC(Sc1cnc2ccccc2n1)C(=O)O (stereo not drawn) the results were S1P4 antagonist 4, EP2 antag 19, EP2 mod 68*, S1P4 ag 2 and EP2 confirm inactive.
`CC(=O)N1N=C2/C(=C/c3ccccc3)CCCC2C1c1ccccc1` (stereo not drawn) gave S1P4 antagonist -36, S1P3 antag -18, Pf gamet viab 8, EP2 antag 8, EP2 mod 70*, S1P4 ag 0 and EP2 confirm inactive.
For COc1ccc(-c2cc(-c3ccccc3)nc(SC(C)C(=O)O)c2C#N)cc1 (stereo not drawn) the results were Pf gamet viab 0.
Screening O=C1CCC(c2ccccc2)=NN1Cc1c(F)cccc1Cl returned S1P4 antagonist -11, S1P3 antag 10, Pf gamet viab -36, EP2 antag 2, EP2 mod 66*, S1P4 ag 1 and EP2 confirm active.
`c1ccc(Cn2c(-c3cncs3)nc3ccccc32)cc1` gave S1P4 antagonist -1, Pf gamet viab 7, EP2 antag 3, EP2 mod 32 and S1P4 ag 1.
For Cc1cc2c(cc3c(=O)n(CC(=O)OC(C)C)nc(C)n32)s1 the results were EP2 mod -14.
For Cc1ccc2nc(-c3ccc(NS(C)(=O)=O)cc3)cc(-c3ccccc3)c2c1 the results were S1P4 antagonist -8, EP2 antag 7, EP2 mod 46 and S1P4 ag -5.
Screening Cc1cc(C)c2[nH]c(=O)c(C(c3nnnn3C(C)(C)C)N3CCN(Cc4ccccc4)CC3)cc2c1 (stereo not drawn) returned EP2 antag 13 and EP2 mod -7.
`O=C(Nc1ccccc1N1CCN(c2ccccc2)CC1)C12CC3CC(CC(C3)C1)C2` gave S1P4 antagonist -10, Pf gamet viab -13, EP2 antag 9, EP2 mod 68*, S1P4 ag 0 and EP2 confirm inactive.
COc1ccc(CCN2C(=O)C(Oc3ccccc3C)C2c2ccc3c(c2)OCO3)cc1 (stereo not drawn) was read as S1P4 antagonist -24, S1P3 antag 17, Pf gamet viab -19, EP2 antag 4, EP2 mod 30 and S1P4 ag 3.
For CCOc1ccccc1N1CCN(C(=O)c2ccncc2)CC1 the results were S1P4 antagonist 1, S1P3 antag -34, EP2 antag 13, EP2 mod 19 and S1P4 ag 1.
For Cc1cc(-c2ccccc2)nc2cc(C(=O)N(Cc3ccccc3)Cc3ccccc3)nn12 the results were S1P4 antagonist -17, EP2 antag 7, EP2 mod 72*, S1P4 ag -2 and EP2 confirm active.
`Cc1ccnc(SCC(=O)n2c3c(c4ccccc42)CC(C)CC3)n1` (stereo not drawn) gave S1P4 antagonist -30, EP2 antag -7, EP2 mod 74*, S1P4 ag 1 and EP2 confirm active.
CCn1cc(S(=O)(=O)N2CCCc3cc(OC)ccc32)cn1 was read as EP2 antag 4 and EP2 mod -78.
For COc1ccc(C2CC(C(F)(F)F)n3ncc(C(=O)O)c3N2)cc1OC (stereo not drawn) the results were S1P4 antagonist -1, S1P3 antag 12, Pf gamet viab 11, EP2 antag 13, EP2 mod 2 and S1P4 ag 1.
S=c1[nH]nc(-c2ccccc2)n1/N=C/c1ccc(-c2ccccc2Cl)o1 was read as S1P4 antagonist -4, S1P3 antag -11, Pf gamet viab 13, EP2 antag 14, EP2 mod 78*, S1P4 ag 4 and EP2 confirm active.
Screening O=C(NCC1CCCO1)C(c1ccncc1)N(Cc1cccs1)C(=O)Cn1nnc(-c2ccc(F)cc2)n1 (stereo not drawn) returned S1P4 antagonist 1, S1P3 antag -13, Pf gamet viab 1, EP2 antag 12, EP2 mod -13 and S1P4 ag 0.
Screening CCOC(=O)c1c(-c2ccc(-c3ccccc3)cc2)csc1NC(=O)CCN1CCOCC1 returned S1P4 antagonist 12, S1P3 antag -12, Pf gamet viab 10, EP2 antag 12, EP2 mod 73*, S1P4 ag 0 and EP2 confirm active.
COc1ccc(NC(=O)CN2CCN(S(=O)(=O)c3ccc(C)cc3)CC2)cc1 was read as EP2 antag 7 and EP2 mod -5.
COc1ccc(Cn2nnnc2CN(CCO)Cc2cc3cccc(C)c3[nH]c2=O)cc1 was read as EP2 antag 12 and EP2 mod -50.
Screening CCOC(=O)c1c(NC(=O)CSc2nnnn2C)sc(C)c1C returned S1P4 antagonist 3, S1P3 antag 18, Pf gamet viab 15, EP2 antag 8, EP2 mod 24 and S1P4 ag -2.
For Cc1ccc(-c2nc(CNC(=O)c3c(-c4cccc(C)c4)noc3C)no2)cc1 the results were EP2 antag 1 and EP2 mod -14.
For Cc1ccc(C(=O)OCC(=O)Nc2ccccc2Sc2ccccc2)cc1C the results were S1P4 antagonist -17, S1P3 antag -9, Pf gamet viab 16, EP2 antag 7, EP2 mod 69*, S1P4 ag -1 and EP2 confirm active.
Screening O=C(Nc1nc(=O)c2ccccc2s1)c1ccc(Cl)cc1 returned S1P4 antagonist 6, Pf gamet viab -21, EP2 antag 17, EP2 mod 27 and S1P4 ag -2.
Screening COC(=O)c1c(-c2ccc(F)cc2)csc1NC(=O)C1CCCO1 (stereo not drawn) returned S1P4 antagonist 14, S1P3 antag 0, Pf gamet viab -5, EP2 antag 5, EP2 mod 66*, S1P4 ag -3 and EP2 confirm inactive.
CCOC(=O)c1cnc2ccc(OCC)cc2c1N(C)Cc1ccccc1 was read as S1P4 antagonist 8, S1P3 antag -6, Pf gamet viab 10, EP2 antag 5, EP2 mod 90*, S1P4 ag -2 and EP2 confirm active.
CC(C)n1c2ccccc2c2nc3ccccc3nc21 was read as S1P4 antagonist -5, S1P3 antag 6, Pf gamet viab -19, EP2 antag 15, EP2 mod 58, S1P4 ag 1 and EP2 confirm active.
CCCc1nnc(SCC(=O)N2c3ccccc3CC2C)n1CC (stereo not drawn) was read as EP2 antag 6 and EP2 mod -10.
Cc1cc(C)c(N=C2CCCN2Cc2ccccc2)c(C#N)c1 was read as S1P4 antagonist 5, EP2 antag 8, EP2 mod 78*, S1P4 ag 0 and EP2 confirm active.
CC(=O)Nc1ccc(S(=O)(=O)Oc2ccc(C(=S)N3CCC(O)CC3)cc2)cc1 was read as S1P4 antagonist -15, S1P3 antag -12, Pf gamet viab 8, EP2 antag 9, EP2 mod -46 and S1P4 ag 2.
`CC1(c2ccc([N+](=O)[O-])cc2)CC(C)(C)N(C(=O)c2ccccc2)c2ccccc21` (stereo not drawn) gave S1P4 antagonist -22, S1P3 antag -10, EP2 antag 1, EP2 mod -3 and S1P4 ag 1.
For Cc1cc2cc(CN(Cc3nnnn3C3CCCCC3)CC3CCCO3)c(=O)[nH]c2cc1C (stereo not drawn) the results were S1P4 antagonist -5, S1P3 antag -44, Pf gamet viab -15, EP2 antag 7, EP2 mod 65*!, S1P4 ag -1 and EP2 confirm inactive.
